The text below walks through data of PubChem BioAssay AID1347076 (National Center for Advancing Translational Sciences (NCATS), 2019).

Each structure is given as a SMILES string. In all, about 400,000 compounds went through this assay and about 13,000 (3.2%) were called active. A call without a number means that no potency is given here. Another 18% or so got no clear call; they are omitted. The call rests on the fitted dose curve; in most records, active means well fitted cell-killing curve with a large enough effect; inconclusive means small, poorly fitted or top-dose-only effect, or effect the other way; inactive means flat fitted curve, though single readings scatter. The sample as a whole holds a higher share of actives than the screen did.
Potency means the concentration at half of the fitted maximal effect.

The assay can be described thus: qHTS assay for MDR1-selective chemotherapeutics: Primary screen using the drug-selected MDR subline cells KB-V1. Further: nearly all actives have a fitted effect of over 60% in size. To be noted: KB-V1 MDR cells viability, CellTiter-Glo, 72 h; series mostly up to 46.1 µM. A digest of the protocol: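 Cells of the MDR subline KB-V1 are plated, dosed with compound at multiple concentrations, and incubated 72 h at 37 degrees C; CellTiter-Glo is then added and luminescence read after 10 min.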
For the compound `CCOc1ccc(S(=O)(=O)N2CCN(C(=S)NCC3CCCO3)CC2)cc1` (centres undefined), the Potency entry was “inactive”. Next, `CSc1ncnc2c1ncn2CCCNCc1cccs1`: “inactive”.

On to `Cc1ccc(C)c(C(O)c2ncc(-c3cccc4ccccc34)[nH]2)c1` (centres undefined), for which the Potency result is “inactive”.

With `COc1cc([N+](=O)[O-])ccc1NC(=O)CN1CCCC1`, the Potency entry was “inactive”. In the case of `COc1ccc(/C=C(/CC(=O)Nc2ccc(C)cc2)c2nc3ccccc3s2)cc1`, the Potency entry was “inactive”. Consider `O=C(Nc1ccc(F)cc1F)c1cnn(-c2ccc(F)cc2)c1-n1cccc1`, for which the Potency result is “inactive”. For the compound `Cn1c(CNC(=O)C(C)(C)C)nc2ccccc21`, the Potency entry was “inactive”.

For the compound `CCOC(=O)COc1ccc([N+](=O)[O-])cc1`, the Potency entry was “inactive”. With `COC(=O)CN(c1nc(C)c(Cl)c(OC)n1)S(=O)(=O)c1ccc(C)cc1`, the Potency is 13 µM (active). Next, `Cc1ccc(C(=O)Nc2ccc(OCc3cc(=O)n4c5c(sc4n3)CCCC5)cc2)cc1`: “inactive”; `COc1ccc(S(=O)(=O)N2CCC(C(=O)N3CCc4ccccc4C3)CC2)cc1OC`: 13 µM (active).

As for `COc1ccc(COC[C@H](CC(C)C)N2CCN(C(=O)c3cccc(C(F)(F)F)c3)CCC2=O)cc1`, the Potency result was “inactive”. As to `Cc1ccccc1Nc1nnc(SCC(=O)c2cc3ccccc3o2)s1`, the Potency result was “inactive”.

For the compound `CC(C)NC(=O)C1(C)CCCCN1Cc1cccc(C(F)(F)F)c1` (centres undefined), the Potency entry was “inactive”.

Turning to `Cc1c(NC(=O)c2cc(=O)c3ccccc3o2)c(=O)n(-c2ccccc2)n1C`, the Potency result is “inactive”. As to `CCC(Oc1ccccc1)C(=O)OCC(=O)Nc1c(C)nn(-c2ccccc2)c1C` (centres undefined), the Potency result was “inactive”. Next, `COc1cc2c(cc1OC)C(Cc1cc(OC)c(OC)cc1[N+](=O)[O-])=NCC2`: 9.2 µM (active); `CC(CNC(=O)c1nnc(Cc2cccc(F)c2)o1)c1ccccc1` (centres undefined): “inactive”. Next, `COc1ccc(C(=O)NCC(c2ccc(N(C)C)cc2)N2CCc3ccccc32)c(OC)c1` (centres undefined): “inactive”. Next, `O=C(NC1CCCCCC1)c1cccnc1Sc1ccc(Cl)cc1`: “inactive”; `Cc1cccc(N2CCN(c3c(CN4CCCC4)c(=O)oc4ccccc34)CC2)c1C`: “inactive”.

`COc1cc(C2CC(=O)Oc3cc(OC)c(OC)c(OC)c32)cc(OC)c1OC` (centres undefined): the Potency result was “inactive”. Next, `CCC(=O)N1CCCC1(C)C(=O)Nc1ccc2c(c1)CCN2C(C)=O` (centres undefined): “inactive”. As to `Cc1ccc(S(=O)(=O)N2C[C@H]3n4c(=O)ccc(=O)n4C[C@H](OC(=O)NC4CCCC4)[C@@]3(O)C2)cc1`, the Potency entry was “inactive”. For `CN=c1scc(-c2cc(OC)ccc2OC)n1/N=C/c1c(C)[nH]c2ccccc12`, the Potency entry was “inactive”.

In the case of `CC1CCN(c2nc3ccc(C(=O)N4CCN(c5ccccc5)CC4)cc3s2)CC1`, the Potency entry is “inactive”. Next, `Cc1noc(C)c1C(=O)Nc1ccccn1`: “inactive”; `COC(=O)c1ccccc1NC(=O)Cn1c(=O)cc(C)c2c(C)nn(-c3cccc(Cl)c3C)c21`: “inactive”.

Take `CC(C)CN1CCC1(C)C(=O)Nc1ccc(OC(F)F)cc1` (centres undefined): the Potency entry was “inactive”. Turning to `COc1ccccc1N1CCN(C(=O)c2cn(-c3ccccc3)nc2-c2cccnc2)CC1`, the Potency entry is “inactive”. In the case of `c1coc(CNc2ncnc3ccccc23)c1`, the Potency result is “inactive”. Next, `CC1CCN(C(=O)c2ccc(S(=O)(=O)Cc3cc(F)ccc3F)c([N+](=O)[O-])c2)CC1`: 14.6 µM (active); `Cc1ccc(CN(C)CC(=O)Nc2cccc([N+](=O)[O-])c2)o1`: “inactive”; `COc1ccc(/C=C(/NC(=O)c2ccccc2)C(=O)Nc2cccc(C(=O)O)c2)cc1`: “inactive”. As to `CNC(=S)N/N=C/c1ccc(OCc2ccccc2)c(Br)c1`, the Potency result is “inactive”.

As to `COc1ccc(Br)cc1CN(C)CC(=O)Nc1cc(Cl)cc(Cl)c1`, the Potency was 7.31 µM (active). For `CNc1cncc(-c2ccc(NS(C)(=O)=O)cc2)n1`, the Potency was 5.17 µM (active). In the case of `COc1ccc(-c2c(C)c3ccc(O)c(CN4CCN(C)CC4)c3oc2=O)cc1OC`, the Potency result was “inactive”.

In the case of `CCNC(=O)C1(C)CCN(C(=O)c2ccccc2)C1` (centres undefined), the Potency entry is “inactive”. As to `CS(=O)(=O)c1ccc2nc(NC(=O)c3ccc(Cl)nc3)sc2c1`, the Potency entry was “inactive”. As to `CC1=C(C(=O)N2CCOCC2)CC(CC(=O)NCC2CCCCC2)C(=O)N1Cc1ccc(F)cc1` (centres undefined), the Potency result is “inactive”. Next, `Cc1ccc(-c2noc(CSc3nnc(-c4ccc(Cl)cc4)n3C)n2)cc1`: “inactive”.

Turning to `COc1ccc(N2C(=O)CS(=O)(=O)C23C(=O)N(Cc2ccc(C)cc2)c2ccccc23)cc1Cl` (centres undefined), the Potency entry was “inactive”. Next, `COC(C(=O)Nc1ccc(S(=O)(=O)Nc2ccc(C)c(C)c2)cc1)c1ccccc1` (centres undefined): 20.6 µM (active). As for `O=C(Nc1nc(-c2ccc3c(c2)OCO3)cs1)c1ccncc1`, the Potency was 2.59 µM (active). As for `COc1ccc(CCNS(=O)(=O)c2cc(-c3cc(C)no3)ccc2C)cc1OC`, the Potency result is “inactive”. Next, `Cc1cc(C(=O)N2CCCC2(C)C(=O)O)c(C)o1` (centres undefined): “inactive”; `COC(=O)c1ccccc1NC(=O)c1cnn(-c2ccc(F)cc2)c1-n1cccc1`: “inactive”; `O=C(CSc1nnc(-c2ccco2)n1Cc1ccccc1)NC(=O)NCc1ccco1`: 20.6 µM (active). Turning to `Cc1ccc(S(=O)(=O)N2CCCCC2)cc1NC(=O)CCNC(=O)c1ccccc1Cl`, the Potency result was “inactive”. As for `CCc1ccc(N(CC(=O)Nc2sc3c(c2C(=O)OC)CCCC3)S(C)(=O)=O)cc1`, the Potency was 9.2 µM (active). Next, `COc1ccc(S(=O)(=O)N2CCOCC2)cc1NC(=O)CC1CC2CCC1C2` (centres undefined): “inactive”.

Regarding `COc1ccc(C(=O)C(C)OC(=O)c2cccc(S(=O)(=O)Nc3c(C)n(C)n(-c4ccccc4)c3=O)c2)cc1` (centres undefined), the Potency result was “inactive”. Next, `Cc1cccc(-c2cnc(C(O)c3ccc4ccccc4c3)[nH]2)c1` (centres undefined): “inactive”. `Cc1ccc(-c2nc3c(Cl)cc(C(F)(F)F)cn3c2Cc2cccc(Cl)c2)cc1`: the Potency result was “inactive”.

Consider `Cc1cc(C)cc(NS(=O)(=O)c2ccc(F)cc2)c1`, for which the Potency entry is “inactive”. Next, `Oc1c(Br)cccc1/C=N/Nc1c(F)c(F)c(F)c(F)c1F`: 25.9 µM (active); `CC(=O)c1ccc(NC(=O)CSc2nc3ccccc3c(=O)n2CCCN2CCOCC2)cc1`: “inactive”; `CC(Nc1nc(C(F)(F)F)nc2ccccc12)c1cccs1` (centres undefined): “inactive”. Next, `O=S1(=O)CC(N2CCSCC2)CN1Cc1cn(Cc2cccc(Cl)c2)nn1` (centres undefined): “inactive”.

Take `COC(=O)c1ccc(Cn2c(SCC(=O)N(C)c3ccccc3)nc3ccccc32)cc1`: the Potency entry was “inactive”. Take `COc1ncnc2c1ncn2CCCNCCN1CCOCC1`: the Potency entry is “inactive”.

`CC1=C(C(=O)Nc2ccccc2)C(c2cccs2)C(C#N)=C(SCC#N)N1` (centres undefined): the Potency entry is “inactive”. As to `CCc1ccccc1OCCSc1nc(-c2cccs2)nc2cc(=O)[nH]n12`, the Potency entry was “inactive”. Next, `CCC(=O)N1CCc2cc(Br)cc(S(=O)(=O)CCC(=O)NCCc3ccc(OC)c(OC)c3)c21`: “inactive”; `CCC(=O)N1Cc2cc(C(=O)NCc3cccc(F)c3)nc(-c3cccc(C4=CCCC4)c3)c2[C@H]1CCO`: “inactive”; `COCCn1c(C)cc(C2=NNC(=Nc3ccc(F)cc3)SC2)c1C`: 10.3 µM (active).

For the compound `Cc1ccc(CNC(=O)CCNS(=O)(=O)c2ccc3c(c2)oc(=O)n3C)cc1`, the Potency result was “inactive”. Next, `N#CC1=C(SCc2ccc(C#N)cc2)N=C(N)C(c2nc(-c3ccccc3)cs2)C12CCCCC2` (centres undefined): “inactive”; `COC(C(=O)NCc1ccccc1C)c1ccccc1` (centres undefined): “inactive”; `O=C(c1ccc2c(c1)OCCO2)C1CCN(S(=O)(=O)c2cccc(F)c2)CC1`: 20.6 µM (active). Next, `Fc1ccc(-c2nn(-c3ccccc3Cl)c3c2cnc2ccccc23)cc1`: “inactive”; `Cc1ccc(S(=O)(=O)n2nc(C)c(S(=O)(=O)N3CCCCCC3)c2C)cc1`: “inactive”. Next, `Cc1cc(C)c2nc3nc(C)cc(C)c3c(N)c2c1`: 18.4 µM (active); `OC[C@@H]1CN(Cc2ccc(-c3ccccc3)cc2)C[C@H](n2cnc3c(NC4CCCC4)ncnc32)O1`: “inactive”. In the case of `COC(=O)c1c(C)oc2ccc(N(C(=O)Oc3ccccc3)S(=O)(=O)c3ccccc3)cc12`, the Potency is 2.91 µM (active). Next, `CC1(C(=O)NS(=O)(=O)c2cccc(OC(F)F)c2)CCN1C(=O)C1CC1` (centres undefined): “inactive”.

On to `Fc1ccccc1COc1ccccc1CNCc1ccncc1`, for which the Potency is 6.51 µM (active). Regarding `Cc1cc(C(=O)CSc2nc(N)cc(=O)[nH]2)c(C)n1CCc1ccc(Cl)cc1`, the Potency result is “inactive”.

Regarding `CCOC(=O)[C@]12CCCC=C1N(CCC1=CCCCC1)C(=O)[C@H](CC(=O)N1CCOCC1)C2`, the Potency entry was “inactive”. In the case of `Oc1c(C(c2ccc(F)cc2)N2CCN(Cc3ccccc3)CC2)sc2nc(-c3ccco3)nn12` (centres undefined), the Potency result was “inactive”. Next, `O=C(CCC(=O)N1CCN(S(=O)(=O)c2ccccc2)CC1)NC1CCCc2ccccc21` (centres undefined): “inactive”; `N#Cc1ccccc1NC(=O)c1cccc(COc2ccc(Cl)cc2Cl)c1`: “inactive”; `Cc1cc(C(=O)CSc2nc(N)cc(=O)[nH]2)c(C)n1-c1cccc(F)c1`: 3.66 µM (active). Next, `CC(NC(=O)Cn1cc(C(F)(F)F)cc(Cl)c1=O)c1ccccc1` (centres undefined): “inactive”. With `COc1ccc(C2c3c(oc4ccccc4c3=O)C(=O)N2Cc2ccc3c(c2)OCO3)cc1` (centres undefined), the Potency entry is “inactive”. Next, `COc1cc(NC(=O)C2CC(c3ccccc3O)=NO2)c(OC)cc1Cl` (centres undefined): “inactive”; `Cn1ncc([N+](=O)[O-])c1C(=O)Nc1cc(Cl)ccc1Cl`: “inactive”. Next, `COc1cccc(-c2cnc3c(NC(C)=O)cc(-c4cc(F)ccc4OC)cn23)c1`: 7.31 µM (active); `O=C(N/N=C/c1cccc(OCc2ccccc2)c1)c1ccc(Br)o1`: “inactive”; `N#Cc1ccc(C(C(=O)NCc2ccccc2)n2c(=O)c(-c3ccco3)nc3ccccc32)cc1` (centres undefined): “inactive”. Next, `OC(CNCC1CCCO1)Cn1c2ccc(Br)cc2c2cc(Br)ccc21` (centres undefined): 23.1 µM (active).

With `CC(=O)c1cccc(-c2cnc3c(NC=O)cc(-c4ccccc4Oc4ccccc4)cn23)c1`, the Potency entry is “inactive”. Next, `COCOCCn1cc(CN2CCS(=O)(=O)N(Cc3ccc(-c4ccccc4)cc3)C(CC(C)C)C2=O)nn1` (centres undefined): “inactive”; `Cc1ccccc1CN1CCN(C(=O)c2cccc(F)c2)CC1`: “inactive”; `FC(F)(F)c1ccccc1Cc1c(-c2ccccc2)nc2c3ccccc3ccn12`: “inactive”.

As to `COc1ccc(S(=O)(=O)N2CCCCC2c2cc(C(=O)NCc3ccc(F)cc3)no2)cc1` (centres undefined), the Potency entry was “inactive”. Next, `COc1ccc2nc(-c3ccccn3)ccc2c1`: “inactive”; `O=C1c2cccc3cccc(c23)N1CN1CCN(c2ccccn2)CC1`: 5.8 µM (active). Next, `COc1ccc(/C=C2\SC(=S)N(CCC(=O)N3CCOCC3)C2=O)cc1OC`: “inactive”. Next, `CN(C)CCCOc1ccc(-c2ccc3nccn3c2)cn1`: “inactive”; `CC1(C)CN(Cc2cccnc2)C(=O)[C@H]1CC(=O)Nc1ccc(Br)cc1`: “inactive”; `COC(=O)C1NN=C(C(=O)c2ccc(Br)cc2)C1c1cccc(Br)c1` (centres undefined): 23.1 µM (active). As for `CCOC(=O)N1CCN(C(=O)c2ccc3c(c2)N(Cc2ccc(C)cc2)CCS3)CC1`, the Potency is 3.26 µM (active).
